Compounds with a hit are over-represented: about 10% of the library has one in this group of screens.
VDR inhibitor – inhibitors of human vitamin D receptor | VDR-SRC2-3 peptide fluorescence polarization, 2 h | Potency, µM, most hits filed as inhibitors | hit rate 0.93% among 400,000 | P11473
Target sequence (P11473 whole entry, looked up): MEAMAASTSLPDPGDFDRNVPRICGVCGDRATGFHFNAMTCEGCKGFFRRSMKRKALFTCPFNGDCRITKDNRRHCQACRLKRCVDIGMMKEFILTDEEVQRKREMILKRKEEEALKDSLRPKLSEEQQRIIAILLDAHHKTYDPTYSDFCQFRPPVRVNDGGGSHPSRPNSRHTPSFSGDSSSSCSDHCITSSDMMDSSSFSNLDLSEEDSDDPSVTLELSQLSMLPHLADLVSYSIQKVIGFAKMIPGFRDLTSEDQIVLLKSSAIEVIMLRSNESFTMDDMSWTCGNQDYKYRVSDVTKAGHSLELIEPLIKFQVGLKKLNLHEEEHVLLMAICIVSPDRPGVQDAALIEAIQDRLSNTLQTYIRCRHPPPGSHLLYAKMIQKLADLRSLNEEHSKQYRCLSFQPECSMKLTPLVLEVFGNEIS
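Measured by FP: displacement of SRC2-3 coactivator peptide from VDR by library compounds, following a two-hour ambient incubation.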
G9a inh – G9a (human) methyltransferase inhibition; G9a H3K9 monomethylation, AlphaScreen, 2 h; Potency, µM (titrated, usually from 102 µM), actives largely listed as inhibitors; hit rate 8.8% among 350,000; also: nearly all actives have a fitted effect of over 75% in size
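Using a bead-based AlphaScreen, monomethylated H3K9 product from 2 h room-temperature reactions (G9a 20 nM, peptide 500 nM, SAM 20 uM) was detected with 0.5 ug/mL rabbit anti-H3K9me1 antibody.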
MmCpn inh – M. maripaludis TRiC chaperonin inhibition; purified Mm-Cpn ATPase, ADP Transcreener TR-FRET; Potency, µM (titrated, usually from 76.9 µM), usual class: inhibitors; hit rate 0.031% among 330,000; also: nearly all actives have a fitted effect of over 80% in size
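Reaction buffer contained 30 mM Tris pH 7.4, 100 mM KCl, 5 mM MgCl2 and 1 mM DTT. Mm-CPN (25 nM final) hydrolysed 10 uM ATP over 30 min at 37°C; ADP was read by HTRF.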
CCT chaperon mod – modulators of cytosolic chaperonin (CCT/TRiC) activity | hit rate 0.3% among 360,000 | purified chaperonin ATPase assay, HTRF ADP detection, 30 min | activity change, % (test concentration not listed), hits read low | AID 651819; in the data active = activity change below about -30%
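We incubate TRiC, 40 or 20 nM final, with library compounds at 76 uM and 10 uM ATP for 30 min at 37 °C. ADP formed is detected with Transcreener HTRF reagents after 30 min at room temperature.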
Sfp inh – Sfp phosphopantetheinyl transferase inhibition. Q9F4F7. Biochemical Sfp PPTase activity, qHTS. Potency, µM, most hits filed as inhibitors. hit rate 3.5% among 310,000. AID 1490;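 also: the enzyme is Sfp with the accession as filed and its product quenches rhodamine fluorescence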
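After 15 min at room temperature with compound, 15 nM Sfp received 5 uM rhodamine-CoA plus 12.5 uM BHQ-2-ybbR (50 mM Hepes pH 7.6, 10 mM MgCl2). Rate came from the fluorescence difference over 30 min, ex 525/em 598 nm.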
PLK1 PBD block – inhibitors of human PLK1 polo-box domain binding; P53350; Plk1 PBD binding of FITC phosphopeptide, fluorescence polarization; Potency, µM, usual class: inhibitors; hit rate 2.8% among 360,000; also: series mostly up to about 57 µM; nearly all actives have a fitted effect of over 65% in size
Large screens that a line does not name were inactive. Unless noted, calls follow the shape of the dose curve; as a rule, active = well fitted curve in the direction sought with a large enough effect; inconclusive = small, poorly fitted or top-dose-only effect, or another doubt; inactive = no such curve, though single readings can be large; an effect the other way counts as inactive or inconclusive.

O=C(Cc1ccccc1)N(Cc1cccnc1)c1nc2c(Cl)cccc2s1	none (no result: MmCpn inh, CCT chaperon mod, Sfp inh, PLK1 PBD block)
CCOc1cc(CNC(C)(C)CO)cc(Br)c1OCc1ccc(Cl)cc1Cl	Sfp inh 44.7µM
CCN1CCN(C(=S)NC(=O)/C=C/c2cccs2)CC1	G9a inh 50.1µM
CCC(=Nc1ccc(N)cc1)C1=C(O)C(C(=O)OC)C(C)(C)CC1=O (stereo not drawn)	G9a inh 50.1µM, Sfp inh 44.7µM
CC(Sc1nnc(NCc2ccccc2)s1)C(=O)Nc1ccc2c(c1)C(=O)c1ccccc1C2=O (stereo not drawn)	G9a inh 3.16µM, PLK1 PBD block inconclusive
CC(C)(C)NC(=O)NC(=O)CN1CCCc2ccccc21	G9a inh inconclusive
Cc1ccc(-c2nn(CC(=O)NCc3ccccc3)c3c2cnc2ccc(F)cc23)cc1C	none (no result: MmCpn inh, CCT chaperon mod, Sfp inh, PLK1 PBD block)
COc1cccc(-n2c(SCC(=O)Nc3cc(C)on3)nc3c([nH]c4ccccc43)c2=O)c1	G9a inh 39.8µM, Sfp inh 25.1µM
COc1ccc(Cc2nc(C(=O)Nc3ccccc3)cs2)cc1	none
COc1ccc(N2CCN(CCNC(=O)c3ccc4c(c3)[nH]c(=S)n3c5ccccc5nc43)CC2)cc1	G9a inh 50µM
O=C(Nc1cccc(F)c1)c1ccc(-c2ccccc2Cl)o1	G9a inh 56µM
Cc1nn(CC(=O)N2CCN(c3ccccc3)CC2)c(=O)c2cc3cc(F)ccc3n12	none (no result: MmCpn inh, CCT chaperon mod, Sfp inh, PLK1 PBD block)
CC(=O)Nc1c(C(=O)O)[nH]c2ccccc12	none
CC(CCc1ccccc1)NCc1cccc2ccccc12 (stereo not drawn)	G9a inh inconclusive
CCc1ccc(NC(=O)CCn2nc(-c3ccccc3OC)c3c(C)cc(C)nc32)cc1	none (no result: MmCpn inh, CCT chaperon mod, Sfp inh, PLK1 PBD block)
CCN(CC)C(=O)CSc1nnc(-c2ccccc2)o1	G9a inh 79µM
CN(C)c1ncc2nc(-c3ccccc3)c(=O)n(C[C@H]3CCCO3)c2n1	VDR inhibitor inconclusive (no result: MmCpn inh, CCT chaperon mod, PLK1 PBD block)
CCc1ccc(N2CCn3c2nc2c3c(=O)n(Cc3cccc(C)c3)c(=O)n2C)cc1	none (no result: MmCpn inh, CCT chaperon mod, Sfp inh, PLK1 PBD block)
COc1cc(/C=N\Nc2nc(-c3ccc(C)cc3)c(NC(C)=O)s2)ccc1O	VDR inhibitor inconclusive, PLK1 PBD block inconclusive
Cc1ccc(N2CC(O)Cn3c2nc2c3c(=O)n(C)c(=O)n2C)cc1 (stereo not drawn)	none
COc1ccc([N+](=O)[O-])cc1NC(=O)Nc1ccc(OC)c(OC)c1	G9a inh inconclusive
Cc1cc(C)n2nc(SCCCC(=O)c3ccc(F)cc3)nc2n1	G9a inh 50.1µM, Sfp inh inconclusive, PLK1 PBD block inconclusive
NC(=O)c1cc[n+](CC2=C(C(=O)O)N3C(=O)[C@@H](NC(=O)C(c4ccccc4)S(=O)(=O)[O-])[C@H]3SC2)cc1 (stereo partly drawn)	PLK1 PBD block 4.74µM
CCc1cccc(C)c1NC(=O)COC(=O)CNS(=O)(=O)/C=C/c1ccccc1	G9a inh inconclusive
Cc1nn(Cc2ccccc2Cl)c2sc(C(=O)Nc3nccs3)cc12	CCT chaperon mod -57
O=C(O)C(=O)/C(=C\c1cccc2ccccc12)c1ccc2ccccc2n1	PLK1 PBD block 67µM
CC(C)n1c(N2CCCC2)nc2c1c(=O)[nH]c(=O)n2C	none
O=C(CSc1ccc(-c2ccco2)nn1)N1CCCCC1	G9a inh 22µM, Sfp inh inconclusive
N#Cc1c(Nc2ccccc2)sc(C(=O)C2CC2)c1N	G9a inh 79µM
Cn1nc(-c2ccc(OCC(=O)Nc3cccc(C(F)(F)F)c3)cc2)c2ccccc2c1=O	none (no result: MmCpn inh, CCT chaperon mod, Sfp inh, PLK1 PBD block)
COc1ccc(-c2noc(C(C)n3nc(C)c([N+](=O)[O-])c3C)n2)cc1OC (stereo not drawn)	none
CCCCSCCCNC(=O)c1cn(C)c2ccc(S(=O)(=O)N3CCCCC3)cc2c1=O	none (no result: MmCpn inh, CCT chaperon mod, Sfp inh, PLK1 PBD block)
CC1=C(C#N)C(=O)N(C2CCS(=O)(=O)C2)C(=O)/C1=C\c1ccco1 (stereo not drawn)	G9a inh 5µM, Sfp inh 45µM (no result: VDR inhibitor, CCT chaperon mod, PLK1 PBD block)
CCOC(=O)CCN1C(=O)[C@H]2[C@@H]3[C@H](O)[C@H](O)CC(=O)[C@H]3CC[C@H]2C1=O	none (no result: VDR inhibitor, G9a inh, MmCpn inh, CCT chaperon mod, PLK1 PBD block)
